BAZ2B block: blocks human BAZ2B | AlphaScreen BAZ2B-H3K14Ac peptide displacement | actives 4.4% (n = 360,000) | Potency, µM (highest dose often 114 µM), for inactives: at the top dose activity change, negative = inhibition, hits mostly inhibitors; note: % is set by controls: 0 for no effect and ±100 for the full control effect; nearly all actives have a fitted effect of over 60% in size
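AlphaScreen displacement: compounds (up to 110uM) incubated 30 min at room temperature with a preformed 50 nM BAZ2B/50 nM biotinylated H3K14Ac peptide complex in PBS pH 7.4 with Tween-20. Donor and acceptor beads at 10 ug/mL final added, 20 min light-protected before reading.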
JMJD2A Tudor inh: blocks the human JMJD2A Tudor domain. actives 4.4% (n = 390,000). AID 504339. O75164. Potency, µM (doses to about 114 µM), inactives show at the highest dose activity change, negative = inhibition, hits mostly inhibitors. AlphaScreen JMJD2A-Tudor / H3K4me3 peptide binding; note: % is set by controls: 0 for no effect and ±100 for the full control effect; nearly all actives have a fitted effect of over 50% in size
PLK1 PBD block: inhibitors of human PLK1 polo-box domain binding; P53350; Plk1 PBD binding of FITC phosphopeptide, fluorescence polarization; Potency, µM, inactives show max response, negative = inhibition, hits mostly inhibitors; actives 2.8% (n = 360,000); AID 720504; note: series mostly up to about 57 µM; % is set by controls: 0 for no effect and ±100 for the full control effect; nearly all actives have a fitted effect of over 65% in size
12-LOX inh: inhibitors of human 12S-lipoxygenase ALOX12 | purified 12hLO, xylenol orange hydroperoxide absorbance | Potency, µM (highest dose often 108 µM), for inactives: top-dose activity change, negative = inhibition, hits mostly inhibitors | actives 1.1% (n = 580,000); note: % is set by controls: 0 for no effect and ±100 for the full control effect
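Hydroperoxide product was detected by ferrous iron/xylenol orange as the 573 to 405 nm absorbance ratio. Arachidonic acid at 40 uM (final) was turned over for 30 min at room temperature by 150 nM human 12hLO, pH 7.0 Hepes buffer, after 15 min compound preincubation.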
HP1b binding inh: blocks HP1-beta chromodomain binding to methylated histone tails; P83916; AlphaScreen HP1-beta / biotin-H3K9me3 peptide binding; Potency, µM (highest dose often 114 µM), for the others: at the highest dose activity change, negative = inhibition, hits mostly inhibitors; actives 0.56% (n = 390,000); note: nearly all actives have a fitted effect of over 70% in size
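AlphaScreen: HP1-beta (50 nM) preformed 30 min with biotin-H3(1-18)K9me3 peptide (50 nM) in PBS pH 7.4, 0.01% Tween-20. Compound added for 30 min at RT, then streptavidin donor/nickel chelate acceptor beads (10 ug/mL) for 30 min.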
G9a inh: blocks human histone lysine methyltransferase G9a | G9a H3K9 monomethylation, AlphaScreen, 2 h | Potency, µM (series often up to 102 µM), inactives show at the highest dose activity, negative = inhibition, hits mostly inhibitors | Q96KQ7 | actives 8.8% (n = 350,000); note: % is set by controls: 0 for no effect and ±100 for the full control effect; nearly all actives have a fitted effect of over 75% in size
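Compounds were preincubated with 20 nM G9a for 15 min, after which biotinylated H3K9 peptide (500 nM) and SAM (20 uM) started a 2 h room-temperature reaction. Monomethylated product was quantified by antibody-based AlphaScreen chemiluminescence.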
Starred values were filed as active, the others as inactive; ? = inconclusive; . = no result shown; ! = repeats disagree; [ ] = dose if it differs, or a comment. This is a sample that favours compounds with a hit; in the whole collection about 9% have one here. Calls come from the whole dose curve; as a rule, active = well fitted curve in the direction sought with a large enough effect; inconclusive = small, poorly fitted or top-dose-only effect, or another doubt; inactive = no such curve, though single readings can be large; an effect the other way counts as inactive or inconclusive. Potency is the fitted concentration of half-maximal effect.

SMILES	BAZ2B block	JMJD2A Tudor inh	PLK1 PBD block	12-LOX inh	HP1b binding inh	G9a inh
Cc1cc(/C=C2\NC(=O)NC2=O)c(C)n1-c1cccnc1	?	-14%	-1%	0%	-5%	?
O=C1CSC(=S)N1/N=C/c1ccc(Cl)c([N+](=O)[O-])c1	35µM*	.	.	.	.	.
COc1cc2cnc(-c3ccccc3)c(-c3cccc(C(F)(F)F)c3)c2cc1OC	56µM*	-34%	5%	?	19%	5%[0.501 µM]
NC(=O)c1c(NC(=O)CN2CCCC2)sc2c1CCCC2	0%	18µM*	3µM*	97%	-1%	30%[12.7 µM]
COc1ccccc1C1=NOC(C)(c2sc(-c3ccccc3)nc2C)C1 (stereo not given)	.	-10%	-14%	?	44%	.
Cc1ccccc1OCc1nnc(SCCN2CCCC2)n1-c1ccccc1	79µM*	-4%	7%	8%	23%	-32%
O=C(N/N=C(\c1ccccc1)c1cccnc1)c1cc(O)ccc1O	-34%	.	.	-29%	.	10µM*
CCOc1ccccc1-n1c(SCC(N)=O)nnc1-c1cccnc1	10%	8%	1%	1%	29%	?
CCC(C)NC(=O)NC(=O)CSc1nnc(-c2ccccc2F)n1C1CC1 (stereo not given)	3%	-3%	-9%	-2%	44%	35µM*
CC1=C(c2ccc(C)cc2)S(=O)(=O)N(Cc2ccc(C(=O)NCc3cccc(C)c3)cc2)C1=O	-11%	-22%	.	-15%	60%	-3%[59 µM]
CC1CCC(C(C)C)C(OC(=O)COC(=O)c2cc(O)ccc2N)C1 (stereo not given)	?	?	-1%	?	16%	10µM*
CCC1=NN(C(=O)c2cccc(Br)c2)C(O)(c2ccc(Br)cc2)C1 (stereo not given)	40µM*	?	-7%	?	2%	26%[59 µM]
O=C(Nc1nc(-c2cc(F)ccc2F)cs1)c1ccc(Cl)c(N2CCCC2=O)c1	.	.	.	-3%	.	.
O=C(CN1C(=O)c2ccccc2C1=O)NC1CCS(=O)(=O)C1 (stereo not given)	.	.	-9%	7%	.	.
COc1ccc(/C=N/n2c(COc3ccccc3)n[nH]c2=S)cc1OC	-27%	14µM*	19µM*	?	?	1.3µM*
CCn1c2ccccc2c2cc(CN3CCN(Cc4ccc(OC)c(OC)c4)CC3)ccc21	45µM*	4.5µM*	.	?	?	?
Cc1ccc(F)cc1NC(=O)COC(=O)C1CC2CCCC(C1)C2=O (stereo not given)	.	.	-7%	-16%	.	.
CCOC(=O)c1ccc(-n2c(CCC(=O)O)ccc2-c2ccc(F)cc2)cc1	-36%	-35%	-24%	?	2%	45µM*
COc1ccc(C2C(C#N)=C(N)Oc3cc4c(cc32)OCO4)cc1 (stereo not given)	-32%	?	-11%	13µM*	-7%	?
CC(Sc1nc(NC(C)(C)C)nc(N(C)C)n1)C(=O)Nc1ccccc1 (stereo not given)	-4%	-12%	-7%	-2%	14%	11%[59 µM]
Cc1nc2c3ccccc3nc(NNC(=O)CCC(=O)N3CCN(c4ccccc4)CC3)n2n1	-15%	-5%	-6%	-2%	27%	-10%
CCOC(=O)N1CCN(C(=O)c2ccc3c(c2)sc2nc(-c4ccc(OC)cc4)cn23)CC1	-39%	-13%	-3%	33%	12%	?
COc1cc(NS(=O)(=O)c2csc(C(N)=O)c2)cc(OC)c1	-1%	-13%	5%	8%	22%	19%
Cc1cc(-c2ccccc2)nc2cc(C(N)=O)nn12	-15%	-17%	-17%	0%	23%	28µM*
COCc1nnc(NC(=O)c2ccc(S(=O)(=O)N3CCCCCC3)cc2)o1	?	79µM*	-9%	2%	69%	36%
SMILES	BAZ2B block	JMJD2A Tudor inh	PLK1 PBD block	12-LOX inh	HP1b binding inh	G9a inh
Cc1ccc(/C=C/C(=O)OCC(=O)N(CC(C)C)c2c(N)n(Cc3ccccc3)c(=O)[nH]c2=O)o1	4%	-25%	1%	-15%	-3%	-7%[0.501 µM]
COc1cccc(CC(=O)Nc2ccc3c(c2)CN(C2CCCCC2)C(=O)CO3)c1	.	.	.	11%	.	.
COc1ccc(C(NC(=O)CN2C(=O)NC3(CCc4ccccc43)C2=O)c2ccc(OC)cc2)cc1 (stereo not given)	1%	-28%	-2%	-11%	0%	50µM*
Cc1cccc(Nc2nc(-c3sc(C)nc3C)cs2)c1	?	?	-12%	3%	?	?
CN(C)C(=O)c1ccc(-c2nc(-n3ccnc3)c3ccccc3n2)cc1	.	.	.	?	.	-4%[0.501 µM]
COc1cc2c(cc1NS(=O)(=O)c1cccc(C#N)c1)n(C)c(=O)n2C	79µM*	-31%	.	?	-13%	10µM*
CC1=NN(c2ccccc2)C(=O)/C1=C/C=C/c1ccccc1	7.9µM*	8.9µM*	?	17%	32µM*	5µM*
O=[N+]([O-])c1ccc(CSc2ccc(S(=O)(=O)N3CCOCC3)cn2)cc1	-27%	-23%	-14%	-20%	7%	20µM*
Cn1c(CN2CCOC[C@H]2c2ncc(-c3ccc(Cl)cc3)[nH]2)nc2ccccc21	.	.	.	35µM*	.	.
CCc1noc(CN2CCOc3c(O)cc(-c4ccccc4C)cc3C2)n1	.	.	.	35%	.	.
CCCc1noc(-c2ccc(-c3ccccc3)cc2)n1	25%	37%	0%	0%	96%	84%
CC(C)NC(=O)c1sc2ncccc2c1-n1cccc1	7%	-5%	.	-14%	42%[57 µM]	6%[59 µM]
Cc1ccc(S(=O)(=O)N(C)c2ccc(OCC(=O)Nc3cc(C(=O)O)ccc3Cl)cc2)cc1	.	-4%	-7%	10%	37%	.
CC(=O)Nc1cc(NC(C)=O)cc(C(=O)OCC(=O)c2ccc3c(c2)OCO3)c1	-27%	-25%	-4%	-9%	22%	10µM*
CN(C)C(=O)C1CCc2sc(C(=O)N3CCCC3)cc2C1 (stereo not given)	.	.	.	40%	.	.
O=C(CCn1c(=O)c2cccn2c2ccc(F)cc21)NCCc1ccc(Cl)cc1	-8%	-16%	.	-19%	12%	-11%[59 µM]
O=[N+]([O-])c1ccc(N2CCOCC2)nc1	-38%	-15%	-15%	22%	35%	.
COc1cccc(C(=O)N2CCN(C(=O)c3cccc(F)c3)CC2)c1	-11%	-5%	-3%	-14%	41%	-4%[59 µM]
Cc1cc(C)nc(Nc2ncc(O)n2-c2ccccc2)n1	-37%	56µM*	2%	?	15%	107%[59 µM]
COC(=O)c1ccccc1NC(=O)CSc1nc(C)c(Cl)c(C)c1C#N	-3%	?	.	-37%	31%	9%[59 µM]
CCOC(=O)C1CCCN(Cc2nc3ccc([N+](=O)[O-])cc3c(=O)n2-c2ccc(OC)cc2OC)C1 (stereo not given)	-37%	?	-10%	0%	-7%	40µM*
CCOc1ccccc1NC(=O)CSc1ccc(-c2ccco2)nn1	?	-32%	-20%	?	6%	25µM*
S=c1[nH]c2ccccc2s1	.	.	.	28µM*!	.	11µM*
CC1CCN(c2c([N+](=O)[O-])c(=O)n(-c3ccccc3)c3ccccc23)CC1	-2%	-26%	-25%	0%	13%	-17%[59 µM]
